This note sets out measurements from PubChem BioAssay AID652010 (The Scripps Research Institute Molecular Screening Center, 2013).

The structures appear in SMILES notation. Among all 370,000 compounds or so, about 4,100 (1.1%) were called active. This excerpt belongs to a sample that is enriched for actives. Unmarked numbers belong to inactive results.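 How the source made its calls: active means inhibition above the mean over all tested compounds plus 3 SD (cut at about 3.6% in these data); inactive means the rest.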

A short description of the assay: relief of DAX-1 repression of SF-1 activity – cell-based, luminescence, SF-1 (NR5A1), full-length DAX-1, primary screen (AID 652010).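 Further: 0% = DAX-1 cells with DMSO and 100% = cells lacking DAX-1 with DMSO; higher inhibition means more luminescence from relief of DAX-1 repression.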 The conditions noted are these: HEK293T StAR-luciferase reporter, SF-1/DAX-1 repression relief; at 6.8 µM; hits give high values.
As for `CC(c1ccc(N)cc1)c1cn(C)c2ccccc12` (centres undefined), the inhibition was -0.01%.

`CC(=O)Nc1cccc(C(=O)OCN2C(=O)c3ccccc3C2=O)c1`: the inhibition was 1.3%.

As to `O=C(Nc1ccc(-c2nnc(-c3ccccc3)o2)cc1)C1CCCO1` (centres undefined), the inhibition is 3.77% (active).

Regarding `COc1cc(CO)ccc1OCC(=O)Nc1cccc2ccccc12`, the inhibition is -3.43%.

As to `Cn1c(-c2ccco2)nc2cc3ccccc3cc21`, the inhibition was 4.28% (active).

Regarding `Cc1cc(=O)[nH]c(SCC(=O)Nc2ccc(Cl)cc2C)n1`, the inhibition was 0.86%.

On to `CC(=O)Nc1cccc(C(=O)OCC(=O)NCc2cc(C)c(O)c(C)c2)c1`, for which the inhibition was 2.37%.

As to `C=CCN1[C@H](CC(C)C)COc2cccc(N3CCCC3)c2S1(=O)=O`, the inhibition is -1.88%.

Regarding `Cc1ccnc(NC(=O)CCCOc2ccccc2)c1`, the inhibition is 0.57%.

As to `Cc1ccc2cc(/C=N/Nc3ccc(C(=O)O)cc3)c(Cl)nc2c1`, the inhibition is 4.23% (active).

On to `COC(=O)[C@]12C[C@H](CC(=O)N3CCOCC3)C(=O)N(Cc3ccc(Cl)cc3Cl)C1=C[C@H](C(C)C)O[C@@H]2C1CC1`, for which the inhibition is -0.52%.

On to `COc1ccc(C(CNC(=O)c2cccc(NS(=O)(=O)c3ccc(C)c(F)c3)c2)N2CCCC2)cc1` (centres undefined), for which the inhibition is 2.54%.

For the molecule `Cc1cc(NC(=O)CSC2=NS(=O)(=O)c3cc(Cl)ccc3N2)no1`, the inhibition is -0.79%.

`CCCCOCCCNC(=O)C[C@H]1C[C@@]2(C(=O)OC)C(=C[C@H](COCc3ccccc3)O[C@@H]2C)N(Cc2cccc3ccccc23)C1=O`: the inhibition was -0.91%.

For `Cc1ccccc1NC(=O)COC(=O)c1ccc(Sc2ncn[nH]2)c([N+](=O)[O-])c1`, the inhibition is 2.48%.

For `COc1ccc(CCNC(=O)COC(=O)Cc2cccc(F)c2)cc1`, the inhibition was 2.2%.

Turning to `COc1ccc(C(=O)CSc2nnc(NC(=O)C3CC(=O)N(c4cccc(OC)c4)C3)s2)cc1` (centres undefined), the inhibition was -0.22%.

On to `COc1ccc(C2CC=C(C(=O)O)C(c3ccccc3F)N2S(=O)(=O)c2ccc(C)cc2)cc1OC` (centres undefined), for which the inhibition is 0.7%.

As to `Cc1ccc(CS(=O)Cc2ccc(C(=O)N3CCOCC3)o2)cc1` (centres undefined), the inhibition is -0.29%.

In the case of `Cc1cc(OCc2cc(C(=O)NCc3cc(C(C)C)no3)no2)cc(C)c1Cl`, the inhibition was 7.8% (active).

Consider `CCC(=O)Nc1ccc(C(=O)Nc2cc(C)on2)cc1`, for which the inhibition is -0.34%.

As to `COc1ccc(C(=O)Nc2ccc(-n3nncc3C(C)(C)C)cc2)cc1`, the inhibition was -0.32%.

As for `COC(=O)c1cc2c(c3c4ccccc4n(S(=O)(=O)c4cccc(C)c4)c13)C(=O)N(Cc1ccccc1)C2`, the inhibition was -1.85%.

Regarding `CNC(=S)N1N=C(c2ccccc2)CC1c1ccc(Br)cc1` (centres undefined), the inhibition is -0.46%.

Turning to `COc1ccc(/C=C/c2c(-c3cccc(C)c3)oc3ccc(-c4ccc5c(c4)OCO5)cc23)cc1`, the inhibition was -0.02%.

For `COC(=O)[C@]12C[C@H](CC(=O)N3CCOCC3)C(=O)N(Cc3ccc(Cl)cc3Cl)C1=C[C@H](COCc1ccccc1)O[C@@H]2C`, the inhibition was -0.57%.

For `COC(=O)c1ccc(NC(=S)NN2CCOCC2)cc1`, the inhibition was 1.02%.

Take `CN1CCN(NC(=O)c2ccc(S(=O)(=O)N3CCCCCC3)cc2)CC1`: the inhibition was -0.23%.

Consider `CCOC(=O)c1c(S(=O)(=O)Nc2ccc(CN3CCC(C)CC3)cc2)c(C)n(C)c1C`, for which the inhibition was 5.11% (active).

As to `COC(=O)c1ccc(CN2C(=O)[C@]3(OCCC=C[C@H]3C)c3c(Br)cccc32)cc1`, the inhibition is 1.3%.

As to `O=C(Nc1nonc1-c1ccc(Cl)cc1)c1ccco1`, the inhibition is -0.6%.

In the case of `CCN(CC)CCN(C(=O)c1ccc(N2C(=O)CCC2=O)cc1)c1nc2cc3c(cc2s1)OCO3`, the inhibition is 1.06%.

As to `CC(C)CNS(=O)(=O)CC1NCCc2ccccc21` (centres undefined), the inhibition is -0.78%.

For `COc1cccc(NS(=O)(=O)c2ccc(-c3coc(C)n3)cc2)c1`, the inhibition is -0.43%.

Consider `COc1cccc(NC(=O)COc2cccnc2[N+](=O)[O-])c1`, for which the inhibition is 1.83%.

For `Cc1ccccc1OCCC(=O)OCC(=O)NCCc1ccc(S(N)(=O)=O)cc1`, the inhibition was 2.36%.

In the case of `COc1ccccc1CCNC(=O)C1CCN(c2nc(C)cc(C)n2)CC1`, the inhibition was -0.06%.

`CCC(c1ccc(NC(=O)OC(C)(C)C)cc1)c1cc(OC)cc(OC)c1` (centres undefined): the inhibition is -0.05%.

As for `CCOC(=O)[C@@]12CN(C(=O)OC(C)(C)C)CC=C1N(Cc1ccc(OC)cc1)C(=O)[C@H]2CC(=O)NCc1ccc(OC)c(OC)c1`, the inhibition was -0.16%.

Take `O=S(=O)(Oc1ccccc1C(=S)N1CCOCC1)c1ccc(Cl)cc1`: the inhibition is 3.63% (active).

On to `COc1ccc(-n2c(SCC(=O)Nc3ccc4cn[nH]c4c3)nnc2-c2cccnc2)cc1`, for which the inhibition was 0.02%.

On to `O=C(C1CCCN1S(=O)(=O)c1ccccc1)N1CCc2ccccc2C1` (centres undefined), for which the inhibition was -0.56%.

Consider `CC1CCN(c2ccc(-c3ccc(NC(=O)c4ccco4)cc3)nn2)CC1`, for which the inhibition is 2.92%.

For the molecule `Cc1c(C=O)n(C)n(-c2ccccc2)c1=O`, the inhibition is 0.3%.

Consider `O=C(CCS(=O)(=O)c1cccc2nsnc12)N1CCN(c2ccccc2F)CC1`, for which the inhibition was 0.3%.

Turning to `Cc1ccc(NC(=O)C2(N3CCC3=O)CCCCC2)cc1`, the inhibition was -0.08%.

In the case of `O=C(NC1CCCC1)C1CSCCS(=O)(=O)N1Cc1ccccc1` (centres undefined), the inhibition was 0.54%.

`Clc1ccc(-c2cc(-c3ccccn3)on2)c(Cl)c1`: the inhibition was 3.68% (active).

As for `COc1ccc(N2CCN(CCNS(=O)(=O)c3ccc([N+](=O)[O-])cc3)CC2)cc1`, the inhibition is -1.45%.

With `O=C(Nc1ccc2ccccc2c1[N+](=O)[O-])c1ccccc1`, the inhibition is 5% (active).

Consider `COC(=O)c1c(C(=O)OC)c2n(c1C)CCS2`, for which the inhibition is 0.03%.

Consider `O=c1c(-c2ccccc2)coc2cc(O)ccc12`, for which the inhibition is 3.75% (active).

`CN(C(=O)CSc1nnc(Nc2ccccc2)s1)C1CCS(=O)(=O)C1` (centres undefined): the inhibition was 0.34%.

With `Cc1ccc(C(=O)N2CCN(C3CCCCC3)CC2)s1`, the inhibition is 0.45%.

As to `O=C(COc1ccc(Cl)cc1)N1CCN(S(=O)(=O)c2ccc(Cl)cc2)CC1`, the inhibition is -0.62%.

In the case of `CCc1ccc(NC(=O)N2CCc3ccccc3C2)cc1`, the inhibition was 6% (active).

For `CNC(=O)c1[nH]cnc1C(=O)N[C@@H](CC(C)C)C(=O)OC(C)(C)C`, the inhibition is -0.49%.

For `C=CCN=C1NC(c2cccc(C(F)(F)F)c2)C(C(=O)OC)=C(C)N1C` (centres undefined), the inhibition is -0.18%.

On to `O=C(CN1CCC(NC(=O)NCc2ccccc2)CC1)Nc1ccc2c(c1)OCCO2`, for which the inhibition was -0.91%.

As to `COc1ccc(C2CC(c3cccs3)=Nc3ccccc3S2)cc1OC` (centres undefined), the inhibition is 1.16%.

`Cc1cc(OCCCC(=O)NCCN2C(=O)S/C(=C\c3cccnc3)C2=O)ccc1Cl`: the inhibition is -0.22%.

Turning to `CCC(=O)Nc1ccc2c(c1)C(=O)N(C)[C@H]1CC[C@H](CC(=O)NCCOC)O[C@@H]1CO2`, the inhibition was 0.92%.

For the molecule `O=C(Cn1cnc([N+](=O)[O-])n1)NCCc1ccccc1`, the inhibition was -0.33%.

As to `Cc1cc(=O)[nH]c(SCC(=O)Nc2ccc(F)cc2F)n1`, the inhibition is 0.67%.

Regarding `CCCCC[C@H](C)N1C[C@@H](COCc2ccccc2)Oc2cc(N3CC[C@@H](N(C)C)C3)ccc2S1(=O)=O`, the inhibition was 0.28%.

Consider `COc1ccc(C(=O)COC(=O)CN2C(=O)C3CC=CCC3C2=O)c(OC)c1` (centres undefined), for which the inhibition is 1.03%.

As to `Cc1ccccc1OCC(=O)Nc1ccc2c(c1)ncn2C`, the inhibition is 4.8% (active).

As for `COc1ccc(-c2ccc(CN3C(CC(C)C)C(=O)N(Cc4cn(CC5CCCCC5)nn4)CCS3(=O)=O)cc2)cn1` (centres undefined), the inhibition is 3.92% (active).

Take `Cc1ccnc(NC(=O)Cn2ccc([N+](=O)[O-])n2)c1`: the inhibition was 0.11%.

With `O=C(O)C1C2C=CC(O2)C1C(=O)Nc1ccccn1` (centres undefined), the inhibition was 0.46%.

`COC(=O)[C@]12C[C@H](CC(=O)NCc3ccc(C)o3)C(=O)N(CCC3=CCCCC3)C1=C[C@H](C(C)(C)C)O[C@@H]2C`: the inhibition was -0.72%.

Regarding `CC(=O)Nc1cccc(-c2csc(Nc3cccc(C)n3)n2)c1`, the inhibition was 4.69% (active).

For `O=C(c1cnn2ccccc12)N1CCc2ccccc21`, the inhibition was 6% (active).

As for `CN1C(=O)C2CC(O)C(SC3CC4C(=O)N(C)C(=O)C4CC3O)CC2C1=O` (centres undefined), the inhibition is 0.64%.

As to `CCCCn1nc(C(=O)N2CCc3ccccc32)c2ccccc2c1=O`, the inhibition is -1%.

For the molecule `COc1ccc(C(=NN)c2ccc(OC)cc2)cc1`, the inhibition was 0.31%.

As for `COC1=C[C@H](C(=O)NCCNC(C)=O)[C@H](C)[C@@H](c2ccccc2)CC1=O`, the inhibition was 0.48%.

Regarding `COc1ccc(-n2c(COc3ccccc3)nnc2SCC(=O)Nc2ccc3c(c2)OCO3)cc1`, the inhibition was -0.36%.

Consider `O=C(O)CC(Cc1ccccc1)C(=O)Nc1ccc([N+](=O)[O-])cc1` (centres undefined), for which the inhibition is -0.05%.

Turning to `O=C(Nc1ccc2c(c1)OCCO2)C(C1CC1)N1CCC(Cc2ccccc2)CC1` (centres undefined), the inhibition is -0.46%.

As for `COc1ccc(-c2ccc(CN3C(C(C)C)C(=O)N(Cc4cn(CC5CCCCC5)nn4)CCS3(=O)=O)cc2)cn1` (centres undefined), the inhibition was -0.19%.

As to `COc1cccc(C(=O)Nc2ccc3nc4n(c(=O)c3c2)CCCCC4)c1`, the inhibition was -0.05%.

For the molecule `COc1cc(SC)ccc1C(=O)Nc1nc(C)cs1`, the inhibition was -3.74%.

On to `COc1cccc(C(NC(C)=O)c2nc(-c3cnc4ccccc4c3)cs2)c1` (centres undefined), for which the inhibition was -0.06%.

In the case of `COc1ccc(C(=O)NCC[N+](C)(C)C)cc1`, the inhibition is 4.67% (active).

Regarding `COc1ccc(Cn2ccc3ccc(-c4ccc5ccn(Cc6ccccc6C)c5c4)cc32)cc1`, the inhibition was -0.33%.

On to `O=C(Nc1ccn(Cc2ccccc2)n1)c1n[nH]c([N+](=O)[O-])c1Cl`, for which the inhibition is 5.27% (active).

Regarding `COc1ccccc1Oc1ccc(N/C=C2/CCCC2=O)cc1`, the inhibition is 0.78%.

In the case of `O=C(Nc1ccc(NC(=O)c2cccs2)cn1)c1ccco1`, the inhibition was 5.96% (active).
